For 13 molecules, cell viability results are on record in the supplement of paper PMC12669797.

In assay [1] the test system is ES2. Put plainly: cell viability relative to DMSO control (MTS) (fraction of DMSO control); higher = more viable cells / less growth inhibition. The settings on record: 10 µM; 48 h. The method in brief:
(§1)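 A 367-compound […] library was tested at a final concentration of 10 µM on TOV-21G and ES2 clear cell carcinoma cells (5000 cells per well, 96-well plates, pre-grown 24 h), with control wells receiving vehicle only. Following 48 h of exposure, CellTiter 96 AQueous One Solution was used as the manufacturer directs. This MTS assay gives cell viability as a fraction of the vehicle control.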

In assay [2] the test system is TOV-21G. Described as above. The settings on record: 10 µM; 48 h. The method in brief:
as §1

The structures appear in SMILES notation. ± gives the standard deviation of the averaged measurements.

As for `CC(=N)NCc1cccc(CN)c1`, the cell viability in assay [1] worked out at 1.15; in assay [2], 0.992.

On to `COc1cc([C@@H]2c3cc4c(cc3[C@@H](O[C@@H]3O[C@@H]5CO[C@@H](C)O[C@H]5[C@H](O)[C@H]3O)[C@H]3COC(=O)[C@H]23)OCO4)cc(OC)c1O` [Etoposide (VP-16)], for which the cell viability is 0.655 in assay [1] and 0.658 in assay [2].

As to `COC(=O)c1ccc(NCc2cc(O)ccc2O)cc1`, the cell viability in assay [1] amounted to 1.414 ± 0.0028; in assay [2], 1.06 ± 0.026.

For `CC(C)C(C(=O)O)N1C(=O)C(=Cc2ccc(Br)cc2)SC1=S` (stereo unspecified), the values for the cell viability in assay [1] and in assay [2] were 1.11 and 1.16, respectively.

For `O=C1CCC(N2C(=O)c3ccccc3C2=O)C(=O)N1` (stereo unspecified) [thalidomide], the values for the cell viability in assay [1] and in assay [2] were 0.958 and 0.989, respectively.

For `C1=Cc2nc1cc1nc(c(-c3ccccc3)c3ccc(cc4ccc([nH]4)c2-c2ccccc2)[nH]3)C=C1`, the cell viability in assay [1] was 0.908; in assay [2] it was 1.19.

On to `NC(=O)NO` [Hydroxyurea], for which the cell viability in assay [1] was 1.21; in assay [2], 0.811.

Consider `CCN(CC)CC(=O)Nc1c(C)cccc1C` [Lidocaine], for which the figures for the cell viability in assay [1] and in assay [2] were 1.1 and 1.4, respectively.

For the molecule `Cn1c(=O)c2nc[nH]c2n(C)c1=O` [Theophylline], the cell viability in assay [1] is 0.452; in assay [2], 0.772.

For `N#CCCc1ccc2c(c1)-c1[nH]c3ccc([N+](=O)[O-])cc3c1CC(=O)N2` [Alsterpaullone, 2-cyanoethyl], the cell viability in assay [1] stood at 0.893; in assay [2], 0.778.

`CC(Cc1ccc(O)c(O)c1)C(C)Cc1ccc(O)c(O)c1` (stereo unspecified) [Nordihydroguaiaretic acid (NDGA)]: the values for the cell viability in assay [1] and in assay [2] were 1 and 0.865, respectively.

For `Nc1[nH]nc2nnc(-c3c(-c4ccccc4)nn4ccccc34)cc12` [ERK inhibitor II], the cell viability was 0.847 in assay [1] and 0.734 in assay [2].

With `COc1cc2ncnc(Nc3cccc(Cl)c3)c2cc1OC`, the cell viability in assay [1] came to 1.04 ± 0.12; in assay [2], 0.839 ± 0.24.
